According to PubChem BioAssay (NCI):
Compounds without any hit were thinned out: in the full panel of roughly 83,000, 20% have a hit.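 Method: cells in 96-well plates; compound added at one concentration; 48 h incubation; percent growth measured; values under 10 scored active.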 Unmarked numbers belong to inactive results. Activity calls are given as the source filed them.

Columns and labels:
Experiment in all cases: NCI-60 one-dose screen, 48 h (100 = growth as untreated, 0 = no growth, -100 = all killed)
Settings in all cases: 10 µM
786-0 renal = system: 786-0 renal
MALME-3M melanoma = system: MALME-3M melanoma
RXF 393 renal = system: RXF 393 renal
UACC-257 melanoma = system: UACC-257 melanoma
SK-MEL-2 melanoma = system: SK-MEL-2 melanoma
SN12C renal = system: SN12C renal
TK-10 renal = system: TK-10 renal
ACHN renal = system: ACHN renal
A498 renal = system: A498 renal
RPMI-8226 leukemia = system: RPMI-8226 leukemia
OVCAR-8 ovarian = system: OVCAR-8 ovarian
OVCAR-4 ovarian = system: OVCAR-4 ovarian
SK-OV-3 ovarian = system: SK-OV-3 ovarian
IGROV1 ovarian = system: IGROV1 ovarian
OVCAR-3 ovarian = system: OVCAR-3 ovarian
NCI/ADR-RES ovarian = system: NCI/ADR-RES ovarian
T-47D breast = system: T-47D breast
BT-549 breast = system: BT-549 breast
MDA-MB-435 melanoma = system: MDA-MB-435 melanoma
MCF7 breast = system: MCF7 breast

In the case of `COC(=O)C[C@](O)(CCCC(C)C)C(=O)O[C@H]1C(OC)=C[C@@]23CCCN2CCc2cc4c(cc2[C@@H]13)OCO4`, the growth (786-0 renal) is reported as 2.04% (active), the growth (MALME-3M melanoma) is reported as -38.5% (active) and the growth (RXF 393 renal) is reported as -8.52% (active). For the same compound, the growth (UACC-257 melanoma) was -25.9% (active), the growth (SK-MEL-2 melanoma) was -0.0193% (active) and the growth (SN12C renal) was 6.06% (active). For the same compound, the growth (TK-10 renal) was 4.08% (active), the growth (ACHN renal) was -8.49% (active) and the growth (A498 renal) was -17.2% (active). The growth (RPMI-8226 leukemia) was -20.7% (active), the growth (OVCAR-8 ovarian) was -21.3% (active) and the growth (OVCAR-4 ovarian) was -9.31% (active). For the same compound, the growth (SK-OV-3 ovarian) was 0.521% (active), the growth (IGROV1 ovarian) was 8.76% (active) and the growth (OVCAR-3 ovarian) was -31% (active). For the same compound, the growth (NCI/ADR-RES ovarian) was 14.1%, the growth (T-47D breast) was 2.21% (active) and the growth (BT-549 breast) was -17.8% (active). The growth (MDA-MB-435 melanoma) was 1.79% (active) and the growth (MCF7 breast) was -6.98% (active).

With `O=C(/C=C/c1ccccc1)c1nc2ccccc2n1Cc1ccc(F)cc1` the growth (786-0 renal) was -88.3% (active), the growth (MALME-3M melanoma) was -28.3% (active) and the growth (RXF 393 renal) was -89.3% (active). For the same compound, the growth (UACC-257 melanoma) was -1.28% (active), the growth (SK-MEL-2 melanoma) was 18.9% and the growth (SN12C renal) was -5.26% (active). The growth (TK-10 renal) was -14.3% (active), the growth (ACHN renal) was -55% (active) and the growth (A498 renal) was 106%. The growth (RPMI-8226 leukemia) was -38% (active), the growth (OVCAR-8 ovarian) was 4.71% (active) and the growth (OVCAR-4 ovarian) was 47.7%. The growth (SK-OV-3 ovarian) was 64.9%, the growth (IGROV1 ovarian) was -32.9% (active) and the growth (OVCAR-3 ovarian) was -47.5% (active). For the same compound, the growth (NCI/ADR-RES ovarian) was -49.6% (active), the growth (T-47D breast) was -15.9% (active) and the growth (BT-549 breast) was -65% (active). For the same compound, the growth (MDA-MB-435 melanoma) was -29.3% (active) and the growth (MCF7 breast) was -32.7% (active).

With `O=C(NCCCCC(c1ccc(F)cc1)c1ccc(F)cc1)Nc1ccc([N+](=O)[O-])c(C(F)(F)F)c1` the growth (786-0 renal) was -15% (active), the growth (MALME-3M melanoma) was -25.8% (active) and the growth (RXF 393 renal) was -41.3% (active). The growth (UACC-257 melanoma) was -15.7% (active), the growth (SK-MEL-2 melanoma) was -71% (active) and the growth (SN12C renal) was 7.2% (active). The growth (TK-10 renal) was 10%, the growth (ACHN renal) was -2.96% (active) and the growth (A498 renal) was -9.75% (active). For the same compound, the growth (RPMI-8226 leukemia) was -39.3% (active), the growth (OVCAR-8 ovarian) was 5.42% (active) and the growth (OVCAR-4 ovarian) was 11.5%. For the same compound, the growth (SK-OV-3 ovarian) was -33% (active), the growth (IGROV1 ovarian) was 15.4% and the growth (OVCAR-3 ovarian) was 1.5% (active). For the same compound, the growth (NCI/ADR-RES ovarian) was -4.02% (active), the growth (T-47D breast) was -10.4% (active) and the growth (BT-549 breast) was -28% (active). The growth (MDA-MB-435 melanoma) was -21.3% (active) and the growth (MCF7 breast) was 1.44% (active).
